# Measured values from PubChem BioAssay AID624414 (National Center for Advancing Translational Sciences (NCATS), 2012).
# About 480 (0.12%) of roughly 410,000 compounds were called active. The list comes from a sample in which actives are over-represented; it also holds similar structures and randomly drawn compounds. A number with no mark means an inactive call. Rule as the data show it: active = activation above about 50%; inconclusive = mostly about 30% to 49%; inactive = weaker than that.
# Molecular target: Mucolipin-1 (Homo sapiens) (UniProt Q9GZU1)
# Experiment: qHTS for Agonists of the Human Mucolipin Transient Receptor Potential 1 (TRPML1); also: 0% is about no effect
# Details: TRPML1-expressing cells, Ca2+ dye fluorescence, FDSS; stronger effect = higher value
# How it was run: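 Tetracycline-induced TRPML1-DL cells are seeded and incubated overnight before loading with a no-wash Ca2+ dye and quencher. Agonist activity is taken from the 110 s fluorescence read following compound pin-transfer on an FDSS, before EC80 54-4 challenge.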
# Sequence of Mucolipin-1 (Homo sapiens) (Q9GZU1 whole entry, looked up): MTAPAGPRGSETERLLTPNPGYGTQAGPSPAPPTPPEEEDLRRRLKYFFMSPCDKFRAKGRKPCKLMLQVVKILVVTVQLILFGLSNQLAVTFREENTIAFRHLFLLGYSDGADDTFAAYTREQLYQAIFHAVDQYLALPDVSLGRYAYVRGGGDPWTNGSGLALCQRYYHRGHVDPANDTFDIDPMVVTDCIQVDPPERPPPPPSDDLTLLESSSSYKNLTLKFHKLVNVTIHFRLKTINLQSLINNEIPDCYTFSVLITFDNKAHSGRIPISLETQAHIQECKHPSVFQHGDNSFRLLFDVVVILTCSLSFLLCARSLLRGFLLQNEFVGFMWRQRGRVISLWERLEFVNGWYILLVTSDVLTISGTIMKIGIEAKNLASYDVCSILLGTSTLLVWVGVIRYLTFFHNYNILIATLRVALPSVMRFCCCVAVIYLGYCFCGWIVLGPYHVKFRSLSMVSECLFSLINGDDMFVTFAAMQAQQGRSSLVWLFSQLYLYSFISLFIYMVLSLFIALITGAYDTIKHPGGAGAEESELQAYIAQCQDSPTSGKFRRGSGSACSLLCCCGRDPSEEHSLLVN
row,Structure (SMILES),activation
1,CCOC1=C2[C@H]([C@H]3C(=O)N(c4ccccc4)C(=O)[C@H]3C1)[C@@H](c1ccccc1)N(S(=O)(=O)c1ccc(C)cc1)[C@H]2c1ccccc1,-0.217%
2,Cc1cccc(-n2ncc(C(=O)N3CCC(C)CC3)c2C2CCN(C(=O)OC(C)(C)C)CC2)c1,0.455%
3,O=C(c1cnn2c1NC(=C1CC1)C=C2C(F)F)N1CCc2ccccc2C1,-0.995%
4,CCN1/C(=C/c2ccc3ccc(C)cc3[n+]2CC)Sc2ccccc21,70.1% (active)
5,Cc1cc(C)cc(NC(=O)N(C)Cc2ccccc2)c1,0.932%
6,CCOC(=O)CNC(=O)c1cc2c(=O)n3cccc(C)c3nc2s1,0.461%
7,COC(=O)C1=C(C(=O)OC)[C@@H]2N(Cc3ccccc3)c3ccccc3[C@@]23C[C@@H](C(=O)OC)N(S(=O)(=O)c2ccc(C(F)(F)F)cc2)C3=N1,-0.417%
8,CN(N=O)c1ccc(C=C2c3ccccc3-c3ccccc32)cc1,-0.127%
9,COc1ccccc1NC(=O)CSC1=Nc2ccccc2C2=NC(CC(=O)NCc3cccs3)C(=O)N12 (stereo unspecified),3.51%
10,CC(C)(C)OC(=O)N1CCC(c2c(C(=O)N3CCN(c4cccc(Cl)c4)CC3)cnn2-c2cccc(Cl)c2)CC1,69.8% (active)
11,Oc1ccccc1CN1CCN(C(c2ccccc2)c2ccccc2)CC1,84.3% (active)
12,COC(=O)C1=C(c2ccccc2)c2ccccc2S(=O)(=O)N1CC(=O)Nc1ccccc1C(F)(F)F,1.11%
13,Cc1cc(C)cc(NC(c2nnc(-c3cccc(F)c3)o2)c2ccc(F)cc2Cl)c1 (stereo unspecified),0.152%
14,C=C1C=C(C)n2ncc(C(=O)Nc3ccccc3O)c2N1,-0.539%
15,CN(CC(=O)Nc1ccc(C(N)=O)cc1)S(=O)(=O)c1ccc2c(c1)OCCO2,0.311%
16,COc1ccc(S(=O)(=O)c2c(Nc3cccc(Cl)c3)sc(C(=O)c3ccccc3)c2N)cc1,14.6%
17,COc1ccc(CCNc2nc(-c3ccc(Cl)cc3)cc(C(F)(F)F)n2)cc1OC,-0.222%
18,COc1cc(OC)c(/C=C/c2ccnc3ccccc23)c(OC)c1,-0.602%
19,Cc1ccc(-c2nnc3ccc(SCC(N)=O)nn23)cc1,-0.578%
20,CCOC(=O)c1c(NC(=O)c2ccc(S(=O)(=O)N3CCCC(C)C3)cc2)sc2c1CCN(C(C)C)C2 (stereo unspecified),0.257%
21,Cc1ccc(NC(=O)c2ccc(CN3CC(=O)N4CCCCC4C3=O)cc2)c(Cl)c1 (stereo unspecified),2.76%
